Where “and” joins values, the source holds several entries; their conditions need not be identical. Equal entries are not always repeated. Inconclusive results are not listed. Calls of active or inactive are those of the source. Unless noted, calls follow the shape of the dose curve; as a rule, active = well fitted curve in the direction sought with a large enough effect in the repeat runs; inconclusive = weak or mixed curves; inactive = no such curve, though single readings can be large; an effect the other way counts as inactive or inconclusive.
Columns and labels:
[1] = target: Acetylcholinesterase (Homo sapiens) (UniProt P22303); assay: Acetylcholinesterase (AChE) small molecule antagonists: fluorescence cell-based qHTS assay (AID 1347398; calls by dose curve; also: nearly all actives have a fitted effect of over 50% in size); conditions: Potency: AChE activity
Chain of Acetylcholinesterase (Homo sapiens) (P22303 whole entry, looked up): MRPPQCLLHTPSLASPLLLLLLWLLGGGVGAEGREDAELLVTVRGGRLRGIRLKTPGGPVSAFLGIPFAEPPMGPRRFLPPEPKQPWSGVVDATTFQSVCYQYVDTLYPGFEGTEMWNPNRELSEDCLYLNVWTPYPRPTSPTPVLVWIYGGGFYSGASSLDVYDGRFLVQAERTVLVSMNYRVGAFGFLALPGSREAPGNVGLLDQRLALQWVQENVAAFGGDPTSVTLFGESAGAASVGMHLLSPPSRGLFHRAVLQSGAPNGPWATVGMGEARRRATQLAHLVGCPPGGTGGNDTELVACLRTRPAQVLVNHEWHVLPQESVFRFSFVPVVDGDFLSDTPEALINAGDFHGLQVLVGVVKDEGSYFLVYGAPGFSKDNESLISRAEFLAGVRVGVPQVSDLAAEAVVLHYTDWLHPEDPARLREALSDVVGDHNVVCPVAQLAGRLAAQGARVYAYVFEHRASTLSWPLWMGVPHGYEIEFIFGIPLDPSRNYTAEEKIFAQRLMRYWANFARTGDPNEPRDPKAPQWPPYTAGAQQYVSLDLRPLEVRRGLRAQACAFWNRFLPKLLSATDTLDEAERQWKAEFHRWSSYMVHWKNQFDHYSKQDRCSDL
Procedure, shortened: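 Cellular AChE activity read as thiocholine from acetylthiocholine hydrolysis, detected by Thiolite Green fluorescence at 490/520 nm after 40 min at room temperature. Compounds were pre-incubated 30 min at 37 C on adherent SH-SY5Y cells.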

[2] = target: Acetylcholinesterase (Homo sapiens) (UniProt P22303); assay: Acetylcholinesterase (AChE) small molecule antagonists: enzyme-based qHTS assay with human liver microsomes (AID 1347399; calls by dose curve; also: nearly all actives have a fitted effect of over 60% in size); conditions: Potency: qHTS inhibition
Procedure, shortened: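 Recombinant human AChE (50 mU/mL in the enzyme mix) and human liver microsomes (0.25 mg/mL final) were preincubated with compound and NADPH (0.25 mg/mL final) for 30 min at 37 C. Acetylthiocholine/DTNB was then added; thiocholine was read colorimetrically after 10 min at room temperature.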

[3] = target: Cytochrome P450 2D6 (Homo sapiens) (UniProt P10635); assay: Cytochrome P450 Family 2 Subfamily D Member 6 (CYP2D6) small molecule antagonists: luciferase reporter qHTS assay (AID 1671196); also: nearly all actives have a fitted effect of over 50% in size; as to activity change, negative = inhibition: series mostly up to about 120 µM
Chain of Cytochrome P450 2D6 (Homo sapiens) (P10635 whole entry, looked up): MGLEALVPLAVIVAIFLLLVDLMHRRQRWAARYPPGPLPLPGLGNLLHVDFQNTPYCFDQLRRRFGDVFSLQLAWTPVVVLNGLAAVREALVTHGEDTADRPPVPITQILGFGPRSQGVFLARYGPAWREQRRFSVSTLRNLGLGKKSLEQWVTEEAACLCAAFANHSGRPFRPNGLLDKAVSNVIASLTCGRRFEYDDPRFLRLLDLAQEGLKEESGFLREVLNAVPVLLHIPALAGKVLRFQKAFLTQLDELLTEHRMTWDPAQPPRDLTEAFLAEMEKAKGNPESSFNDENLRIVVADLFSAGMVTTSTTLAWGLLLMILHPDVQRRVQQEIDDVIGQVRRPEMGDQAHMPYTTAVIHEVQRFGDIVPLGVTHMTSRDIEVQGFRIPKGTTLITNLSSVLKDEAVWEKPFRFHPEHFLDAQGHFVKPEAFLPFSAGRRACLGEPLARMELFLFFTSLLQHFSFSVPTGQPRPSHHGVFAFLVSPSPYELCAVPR
Procedure, shortened: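 Enzyme and proluciferin substrate were first combined with test chemical for 10 min at room temperature. Adding NADPH regeneration solution started a 1 h reaction, stopped with luciferin detection reagent and read by luminescence 20 min later.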

[4] = target: Cytochrome P450 2C19 (Homo sapiens) (UniProt P33261); assay: Cytochrome P450 Family 2 Subfamily C Member 19 (CYP2C19) small molecule antagonists: luciferase reporter qHTS assay (AID 1671197); also: nearly all actives have a fitted effect of over 65% in size; as to activity change, negative = inhibition: series mostly up to about 120 µM
Chain of Cytochrome P450 2C19 (Homo sapiens) (P33261 whole entry, looked up): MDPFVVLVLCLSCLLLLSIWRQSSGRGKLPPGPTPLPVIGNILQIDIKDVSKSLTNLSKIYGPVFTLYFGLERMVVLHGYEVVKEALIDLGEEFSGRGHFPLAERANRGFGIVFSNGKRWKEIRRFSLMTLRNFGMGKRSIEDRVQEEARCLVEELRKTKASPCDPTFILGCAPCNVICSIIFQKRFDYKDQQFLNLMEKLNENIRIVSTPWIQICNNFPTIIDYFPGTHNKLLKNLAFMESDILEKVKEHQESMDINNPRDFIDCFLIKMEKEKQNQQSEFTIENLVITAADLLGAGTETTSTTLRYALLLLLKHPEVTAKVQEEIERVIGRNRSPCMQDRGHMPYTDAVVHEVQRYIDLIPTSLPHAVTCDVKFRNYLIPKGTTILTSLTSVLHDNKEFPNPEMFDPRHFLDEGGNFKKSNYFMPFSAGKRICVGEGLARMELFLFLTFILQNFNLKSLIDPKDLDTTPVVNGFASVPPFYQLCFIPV
Procedure, shortened: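 Relative luminescence units recorded 20 min after the detection reagent stopped a 1 h, 37C CYP2C19 reaction on proluciferin substrate, which was started by NADPH regeneration following 10 min room-temperature compound preincubation; ketoconazole positive control.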

[5] = target: Cytochrome P450 2C9 (Homo sapiens) (UniProt P11712); assay: Cytochrome P450 Family 2 Subfamily C Member 9 (CYP2C9) small molecule antagonists: luciferase reporter qHTS assay (AID 1671198); also: nearly all actives have a fitted effect of over 50% in size; as to activity change, negative = inhibition: series mostly up to about 120 µM
Chain of Cytochrome P450 2C9 (Homo sapiens) (P11712 whole entry, looked up): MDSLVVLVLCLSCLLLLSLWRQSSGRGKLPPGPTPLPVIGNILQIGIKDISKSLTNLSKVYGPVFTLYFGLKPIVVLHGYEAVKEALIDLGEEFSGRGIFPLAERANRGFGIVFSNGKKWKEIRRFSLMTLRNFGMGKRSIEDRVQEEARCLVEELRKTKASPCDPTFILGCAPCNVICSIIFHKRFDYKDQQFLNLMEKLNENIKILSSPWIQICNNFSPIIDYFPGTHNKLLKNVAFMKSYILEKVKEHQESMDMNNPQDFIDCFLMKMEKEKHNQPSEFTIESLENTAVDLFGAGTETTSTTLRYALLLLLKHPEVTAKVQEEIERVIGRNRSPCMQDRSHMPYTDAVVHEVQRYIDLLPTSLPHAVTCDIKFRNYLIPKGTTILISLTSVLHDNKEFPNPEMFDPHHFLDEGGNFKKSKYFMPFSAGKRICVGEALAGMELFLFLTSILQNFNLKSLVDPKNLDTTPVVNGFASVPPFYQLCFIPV
Procedure, shortened: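 Enzyme-substrate mix preincubated with compound 10 min at room temperature; reaction started with NADPH regeneration solution, 1 h 37C. Luminescent luciferin product read after 20 min detection reagent.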

[6] = target: Cytochrome P450 1A2 (Homo sapiens) (UniProt P05177); assay: Cytochrome P450 Family 1 Subfamily A Member 2 (CYP1A2) small molecule antagonists: luciferase reporter qHTS assay (AID 1671199); also: nearly all actives have a fitted effect of over 50% in size; as to activity change, negative = inhibition: series mostly up to about 120 µM
Chain of Cytochrome P450 1A2 (Homo sapiens) (P05177 whole entry, looked up): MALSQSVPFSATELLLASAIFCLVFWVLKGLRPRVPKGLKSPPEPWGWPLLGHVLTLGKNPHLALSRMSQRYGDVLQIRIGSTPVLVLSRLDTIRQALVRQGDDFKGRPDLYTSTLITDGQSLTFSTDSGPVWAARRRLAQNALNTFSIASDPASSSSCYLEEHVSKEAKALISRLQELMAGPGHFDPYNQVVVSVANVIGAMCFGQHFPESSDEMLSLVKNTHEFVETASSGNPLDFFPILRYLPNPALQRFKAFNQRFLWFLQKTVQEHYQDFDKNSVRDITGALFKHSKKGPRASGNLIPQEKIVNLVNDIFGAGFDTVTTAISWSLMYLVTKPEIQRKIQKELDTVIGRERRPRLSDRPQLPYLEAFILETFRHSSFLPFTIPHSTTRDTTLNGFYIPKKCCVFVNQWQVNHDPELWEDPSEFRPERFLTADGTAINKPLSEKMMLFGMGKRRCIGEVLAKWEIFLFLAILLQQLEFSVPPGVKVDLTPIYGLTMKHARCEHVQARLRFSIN
Procedure, shortened: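 Compounds were incubated with CYP1A2 and a luminogenic proluciferin substrate for 10 min at room temperature before the reaction was started with NADPH regeneration solution. After 1 h, detection reagent was added and light output, proportional to CYP activity, was recorded.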

[7] = target: Voltage-gated inwardly rectifying potassium channel KCNH2 (Homo sapiens) (UniProt Q12809); assay: Human Ether-a-go-go-Related Gene (hERG) channel small molecule antagonists: fluorescence cell-based qHTS assay (AID 1671200); also: nearly all actives have a fitted effect of over 50% in size;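 as to activity change, negative = inhibition: hERG-expressing U2OS cells given a thallium stimulus after FluxOR II dye loading; series mostly up to about 77 µM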
Chain of Voltage-gated inwardly rectifying potassium channel KCNH2 (Homo sapiens) (Q12809 whole entry, looked up): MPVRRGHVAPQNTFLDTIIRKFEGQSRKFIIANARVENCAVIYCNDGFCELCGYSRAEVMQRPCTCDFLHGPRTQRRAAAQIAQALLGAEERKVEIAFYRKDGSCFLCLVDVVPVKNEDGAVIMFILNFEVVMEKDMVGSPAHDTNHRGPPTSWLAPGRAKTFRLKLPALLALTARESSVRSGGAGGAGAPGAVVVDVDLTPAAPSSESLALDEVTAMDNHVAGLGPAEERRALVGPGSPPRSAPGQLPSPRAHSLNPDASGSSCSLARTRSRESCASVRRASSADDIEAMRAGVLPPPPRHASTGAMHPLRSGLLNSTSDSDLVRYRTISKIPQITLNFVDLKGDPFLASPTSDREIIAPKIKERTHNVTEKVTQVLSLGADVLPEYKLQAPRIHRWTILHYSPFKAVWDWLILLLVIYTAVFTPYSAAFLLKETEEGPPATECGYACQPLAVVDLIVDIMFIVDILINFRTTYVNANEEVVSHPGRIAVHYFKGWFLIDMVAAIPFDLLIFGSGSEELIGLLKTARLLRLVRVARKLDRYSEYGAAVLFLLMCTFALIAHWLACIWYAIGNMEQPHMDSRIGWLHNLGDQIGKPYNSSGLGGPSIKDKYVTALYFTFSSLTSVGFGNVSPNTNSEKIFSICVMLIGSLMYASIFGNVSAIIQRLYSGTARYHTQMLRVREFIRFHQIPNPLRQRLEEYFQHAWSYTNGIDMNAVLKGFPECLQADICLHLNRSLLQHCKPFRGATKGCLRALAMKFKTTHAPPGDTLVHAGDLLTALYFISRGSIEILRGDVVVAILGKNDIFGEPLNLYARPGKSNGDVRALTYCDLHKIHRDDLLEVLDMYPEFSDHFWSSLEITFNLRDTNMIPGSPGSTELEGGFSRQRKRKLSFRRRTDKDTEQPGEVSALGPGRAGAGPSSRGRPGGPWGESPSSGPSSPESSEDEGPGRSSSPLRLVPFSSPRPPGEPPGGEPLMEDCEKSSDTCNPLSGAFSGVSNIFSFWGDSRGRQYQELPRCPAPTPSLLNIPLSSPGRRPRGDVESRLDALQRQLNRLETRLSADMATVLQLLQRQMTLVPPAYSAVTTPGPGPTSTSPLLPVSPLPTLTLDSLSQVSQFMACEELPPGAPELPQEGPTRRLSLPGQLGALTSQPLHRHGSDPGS
Procedure, shortened: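 Read-out: thallium influx as a surrogate for potassium, tracked as fluorescence (480 nm ex/540 nm em) every second for 2 min after Stimulus Buffer addition in dye-loaded hERG-U2OS cells.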

[8] = target: Cytochrome P450 3A4 (Homo sapiens) (UniProt P08684); assay: Cytochrome P450 Family 3 Subfamily A Member 4 (CYP3A4) small molecule antagonists: luciferase reporter qHTS assay (AID 1671201); also: nearly all actives have a fitted effect of over 50% in size; as to activity change, negative = inhibition: series mostly up to about 120 µM
Chain of Cytochrome P450 3A4 (Homo sapiens) (P08684 whole entry, looked up): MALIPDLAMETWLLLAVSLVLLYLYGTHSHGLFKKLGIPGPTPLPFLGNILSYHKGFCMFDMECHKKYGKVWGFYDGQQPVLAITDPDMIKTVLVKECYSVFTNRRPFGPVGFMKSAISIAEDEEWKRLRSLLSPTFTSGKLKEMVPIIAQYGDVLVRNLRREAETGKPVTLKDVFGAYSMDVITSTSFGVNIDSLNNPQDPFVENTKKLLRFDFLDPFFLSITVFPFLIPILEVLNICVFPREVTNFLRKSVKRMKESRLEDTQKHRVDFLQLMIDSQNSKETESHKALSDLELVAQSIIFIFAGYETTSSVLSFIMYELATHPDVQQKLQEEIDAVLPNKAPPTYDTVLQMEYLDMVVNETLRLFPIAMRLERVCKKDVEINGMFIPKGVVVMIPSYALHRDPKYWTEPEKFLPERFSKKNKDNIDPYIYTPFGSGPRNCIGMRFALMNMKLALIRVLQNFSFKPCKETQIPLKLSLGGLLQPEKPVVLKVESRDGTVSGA
Procedure, shortened: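 Luminescent readout (RLU) proportional to CYP3A4 activity, from luciferin generated off a proluciferin substrate. Enzyme–substrate mix plus compound 10 min at room temp, NADPH regeneration 1 h, detection reagent 20 min.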
% is scaled to controls: 0 for no effect and ±100 for the full control effect; potency is read from the fitted curve at half-maximal effect.

Oc1c(Cl)c(Cl)cc(Cl)c1Cl
inactive: Potency [1] | Potency [2] | Potency [3] | Potency [4] | Potency [7] | Potency [8]
active: Potency [5] 21.8 µM | Potency [6] 69.1 µM

CCOP(=S)(OCC)SCS(=O)(=O)CC
inactive: Potency [7]
active: Potency [1] 2.52 µM | Potency [2] 12.6 µM | Potency [3] 39.9 µM | Potency [4] 5.64 µM | Potency [5] 12.6 µM | Potency [6] 35.6 µM | Potency [8] 7.96 µM

Oc1cc(Cl)c(Cl)c(Cl)c1
active: Potency [3] 6.73 µM | Potency [6] 26.8 µM | Potency [8] 53.5 µM
inactive: Potency [1] | Potency [2] | Potency [4] | Potency [5]

C[As+](C)(C)CC(=O)[O-]
inactive: Potency [1] | Potency [2] | Potency [3] | Potency [4] | Potency [5] | Potency [6] | Potency [7] | Potency [8]

COP(=O)(CCC(=O)NCO)OC
inactive: Potency [1] | Potency [2] | Potency [3] | Potency [4] | Potency [5] | Potency [6] | Potency [7] | Potency [8]

COS(=O)(=O)c1ccc(C)cc1
inactive: Potency [1] | Potency [2] | Potency [3] | Potency [4] | Potency [5] | Potency [6] | Potency [7] | Potency [8]

NC(=O)c1ccc(N)nc1
inactive: Potency [1] | Potency [2] | Potency [3] | Potency [4] | Potency [5] | Potency [6] | Potency [7] | Potency [8]

ClC1=C(Cl)[C@]2(Cl)[C@@H]3[C@@H](Cl)[C@@H](Cl)C[C@@H]3[C@@]1(Cl)C2(Cl)Cl
inactive: Potency [1] | Potency [2] | Potency [3] | Potency [4] | Potency [5] | Potency [6] | Potency [7] | Potency [8]

CCCCCCCCCC[N+](C)(C)CCCCCCCCCC
active: Potency [1] 56.4 µM | Potency [3] 1 µM | Potency [4] 35.6 µM | Potency [5] 39.9 µM | Potency [6] 39.9 µM | Potency [8] 56.4 µM
inactive: Potency [2]

ClC1=C(Cl)C2(Cl)C3C(Cl)C(Cl)CC3C1(Cl)C2(Cl)Cl (centres undefined)
inactive: Potency [1] | Potency [2] | Potency [3] | Potency [6]
active: Potency [4] 3.16 µM and 3.56 µM | Potency [5] 31.6 µM and 20 µM | Potency [7] 24.5 µM | Potency [8] 708 nM and 2 µM

CC(C)CC(C)(c1ccc(O)cc1)c1ccc(O)cc1
inactive: Potency [1] | Potency [2] | Potency [3] | Potency [6]
active: Potency [4] 35.7 µM and 22.4 µM | Potency [5] 28.3 µM and 17.8 µM | Potency [8] 17.9 µM and 31.7 µM

Cl/C=C\CCl
active: Potency [6] 35.6 µM
inactive: Potency [1] | Potency [2] | Potency [3] | Potency [4] | Potency [5] | Potency [7] | Potency [8]

CCCCCCCCCCCCBr
inactive: Potency [1] | Potency [2] | Potency [3] | Potency [4] | Potency [5] | Potency [7]

C=CCOC(N)=O
inactive: Potency [1] | Potency [2] | Potency [3] | Potency [4] | Potency [5] | Potency [7]

Clc1ccc(-c2ccc(Cl)c(Cl)c2Cl)c(Cl)c1Cl
inactive: Potency [1] | Potency [2] | Potency [3] | Potency [7] | Potency [8]
active: Potency [4] 1.91 µM | Potency [5] 17 µM | Potency [6] 33.9 µM

CC(C)C1CCC(Cc2ccc(Cl)cc2)C1(O)Cn1cncn1 (centres undefined)
inactive: Potency [1] | Potency [2]
active: Potency [3] 22.2 µM | Potency [4] 0.353 µM | Potency [5] 0.789 µM | Potency [6] 31.4 µM | Potency [7] 34.3 µM | Potency [8] 0.0498 µM

CC(=O)OC1(c2ccccc2)CCN(CCc2ccccc2)CC1
inactive: Potency [1] | Potency [2] | Potency [6] | Potency [8]
active: Potency [3] 0.727 µM | Potency [4] 40.9 µM | Potency [7] 25.1 µM

[Cl][Sn]([c]1ccccc1)([c]1ccccc1)[c]1ccccc1
active: Potency [3] 0.952 µM | Potency [4] 6.74 µM | Potency [7] 2.08 µM | Potency [8] 7.56 µM
inactive: activity change, negative = inhibition [1] 12.9% [at 23.8 µM] | activity change, negative = inhibition [2] 0.0872% [at 23.6 µM] | activity change, negative = inhibition [6] -2.03% [at 23.6 µM]

C[C@@H]1O[C@@H](O[C@H]2C[C@@H](O)[C@]3(CO)[C@H]4[C@H](O)C[C@]5(C)[C@@H](C6=CC(=O)OC6)CC[C@]5(O)[C@@H]4CC[C@]3(O)C2)[C@H](O)[C@H](O)[C@H]1O
inactive: Potency [1] | Potency [2] | Potency [3] | Potency [4] | Potency [5] | Potency [7] | Potency [8]

C[C@@H]1O[C@@H](O[C@@H]2C=C3CC[C@@H]4[C@H](CC[C@]5(C)[C@@H](c6ccc(=O)oc6)CC[C@]45O)[C@@]3(C)CC2)[C@H](O)[C@H](O)[C@H]1O
inactive: Potency [1] | Potency [2] | Potency [3] | Potency [4] | Potency [6] | Potency [7] | Potency [8]

CN(CCCC(=O)c1cccnc1)N=O
active: Potency [8] 17.8 µM
inactive: Potency [1] | Potency [2] | Potency [3] | Potency [4] | Potency [5] | Potency [7]

Brc1c(Br)c(Br)c(Oc2c(Br)c(Br)c(Br)c(Br)c2Br)c(Br)c1Br
inactive: activity change, negative = inhibition [1] 6.2% [at 23.8 µM] | activity change, negative = inhibition [2] -0.487% [at 23.6 µM] | activity change, negative = inhibition [3] 0.431% [at 23.6 µM] | activity change, negative = inhibition [4] 12.5% [at 23.6 µM] | activity change, negative = inhibition [6] -11% [at 23.6 µM] | activity change, negative = inhibition [7] -0.0422% [at 15.8 µM] | activity change, negative = inhibition [8] 2.2% [at 23.6 µM]

N#Cc1ccccc1Cl
inactive: Potency [1] | Potency [2] | Potency [3] | Potency [4] | Potency [6] | Potency [7]
